# Compound activity as filed in PubChem BioAssay.
# Sampled rows, rich in hits. Any-hit rate of the full collection: about 3.2%.
# AMA1 RON2 block: qHTS for Inhibitors of AMA1-RON; Towards Development of Antimalarial Drug Lead: Primary Screen; AlphaScreen AMA1-biotinylated RON2 peptide binding; Potency, µM (doses to about 58.2 µM), for the others: at the top dose activity change, negative = inhibition, actives largely listed as inhibitors; 360,000 tested, 0.2% active; AID 720542, 2013;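 further: 0% = vehicle wells and -100% = peptide control; nearly all actives have a fitted effect of over 45% in size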
#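 AMA1 (3D7) with his tag at 25 nM final met compounds first, then biotinylated RON2 peptide at 25 nM; detection used donor plus acceptor beads, 10 µg/mL apiece, read by AlphaScreen after 30 min at room temperature.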
# Tb PYK inh: qHTS of Trypanosoma Brucei Inhibitors | AID 624173, 2012 | TbPYK enzyme, Kinase-Glo Plus ATP luminescence, 45 min | Potency, µM (titrated, usually from 76.8 µM), inactives show top-dose activity, negative = inhibition, most hits filed as inhibitors | 410,000 tested, 0.12% active; further: nearly all actives have a fitted effect of over 50% in size
#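 Readout: single end-point luminescence (Kinase-Glo Plus, 10 min). Reaction conditions were TbPYK/substrate plus 130 uM ADP, 45 min at RT, pH 7.2 TEA buffer. No-enzyme wells served as controls, and data were normalized before concentration-response fitting.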
# RE007 growth inh: qHTS Assay for Inhibitors of the HIV-1 protein Vpr; AID 651644, 2012; S. pombe RE007 Vpr strain, BacTiter-Glo ATP luminescence, 24 h; 360,000 tested, 0.21% active; Potency, µM (titrated, usually from 92.2 µM), without a hit: at the top dose activity change, negative = less growth, most hits filed as inhibitors; active means well fitted falling curve with a large enough effect; inconclusive means small, poorly fitted or top-dose-only effect; inactive means no such curve, though single readings can be large or run the other way; further: nearly all actives have a fitted effect of over 50% in size
#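 Fission yeast RE007 carrying one integrated HIV-1 vpr copy, seeded at OD 0.01 in PMG+AL medium with 23 nL pinned compound. Grown 24 h at 30 degrees; viability read by BacTiter-Glo luminescence after 5 min.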
# LmPK inh: qHTS Assay for Inhibitors of Leishmania Mexicana Pyruvate Kinase (LmPK). Q27686. Potency, µM (titrated, usually from 57.5 µM), for the others: top-dose activity change, negative = inhibition, usual class: inhibitors. 290,000 tested, 0.37% active. purified LmPK, Kinase-Glo ATP luminescence, 1 h
# Target sequence (Q27686 whole entry, looked up): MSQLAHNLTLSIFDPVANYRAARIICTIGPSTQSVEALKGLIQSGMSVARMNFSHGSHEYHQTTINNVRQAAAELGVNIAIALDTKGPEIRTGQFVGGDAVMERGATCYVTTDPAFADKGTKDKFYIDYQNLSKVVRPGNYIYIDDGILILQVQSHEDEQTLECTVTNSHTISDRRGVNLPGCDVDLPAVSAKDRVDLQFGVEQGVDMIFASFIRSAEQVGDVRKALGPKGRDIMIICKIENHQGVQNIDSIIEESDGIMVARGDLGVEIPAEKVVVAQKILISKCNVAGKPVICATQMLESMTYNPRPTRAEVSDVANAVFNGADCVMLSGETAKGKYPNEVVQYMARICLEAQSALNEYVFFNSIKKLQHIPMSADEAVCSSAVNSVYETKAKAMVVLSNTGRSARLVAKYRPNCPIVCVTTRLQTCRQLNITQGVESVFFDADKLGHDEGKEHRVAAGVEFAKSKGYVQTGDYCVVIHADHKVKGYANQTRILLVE
#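 0.1 nM LmPK, 0.5 mM PEP, 0.1 mM ADP; 50 mM imidazole pH 7.2, 7 mM MgCl2, 50 mM KCl; 1 h RT. Kinase-Glo luminescence readout, normalized to no-enzyme (full inhibition) and uninhibited wells.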
# Sm TGR inh: qHTS Assay for the Inhibitors of Schistosoma Mansoni Peroxiredoxins | purified TGR, DTNB reduction, TNB absorbance 405 nm | Potency, µM (highest dose often 114 µM), for the others: top-dose activity change, negative = inhibition, most hits filed as inhibitors | 360,000 tested, 3% active | AID 485364, 2010; further: nearly all actives have a fitted effect of over 60% in size
#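 Kinetic colorimetric format: TGR-catalysed, NADPH-driven DTNB reduction monitored via TNB absorbance. Enzyme dispensed at 20 nM; compound exposure 15 min at room temperature before reaction start.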
# An asterisk follows results filed as active; ? = inconclusive; / = no result given; ! = a repeat was not active; [ ] = dose if it differs, or a comment. Unless noted, the call rests on the fitted dose curve; in most records, active means well fitted curve in the direction sought with a large enough effect; inconclusive means small, poorly fitted or top-dose-only effect, or another doubt; inactive means no such curve, though single readings can be large; an effect the other way counts as inactive or inconclusive. Unless noted, on the % scale 0 is the no-effect control and ±100 the full control effect; potency means the concentration at half of the fitted maximal effect.
SMILES,AMA1 RON2 block,Tb PYK inh,RE007 growth inh,LmPK inh,Sm TGR inh
CCc1ccc(S(=O)(=O)ON2C(=O)c3ccccc3C2=O)cc1,0%,?,-9%,-8%,1.4µM*
CS(=O)(=O)Nc1ccc(-c2n[nH]c(=S)n2-c2ccccc2)cc1,-12%,0%,0%,10µM*,0%
CSc1nnc(NC(=O)c2cc(=O)c3cc(C)c(C)cc3o2)s1,/,1%,/,/,1%
COc1ccc2c(CNCc3ccco3)c(C(=O)O)n(Cc3ccccc3)c2c1,/,-9%,/,/,-11%
CC(=O)Nc1cc(C(=O)NCc2ccc(F)cc2)ccc1Sc1ccc(C)cc1,/,4%,/,/,0%
C=CCn1c(SCC(=O)Nc2ccccc2OC)nnc1-c1ccco1,/,/,/,-6%,45µM*
CC(C)Cn1c(=O)c2ccccc2n2c(CCC(=O)Nc3cccc(Cl)c3)nnc12,/,-8%,/,/,9%
CC1(C)O[C@@H]2[C@H](O1)[C@@H](COS(=O)(=O)O)O[C@H]2n1c(=S)[nH]c2c(=O)[nH]c(N)nc21,4%,35µM*,0%,/,11%
Cc1ccc(OCc2nc(-c3ccccn3)no2)c(Br)c1,15%,-3%,-14%,16µM*,4%
CCOc1ccc(C2C(C(=O)c3ccc(C)o3)=C(O)C(=O)N2CCCN(CC)CC)cc1 (stereo not drawn),-3%,7%,-6%,4%,35µM*
CC(=O)Nc1cccc(NC(=O)CSc2ccc(-c3ccco3)nn2)c1,-6%,?,-11%,4%,14µM*
O=S(=O)(c1ccccc1)c1nc(-c2cccc(Cl)c2)oc1N1CCOCC1,-14%,0%,-8%,-8%,32µM*!
COc1ccc(-c2cnc(SCC(=O)Nc3ccc4c(c3)OCO4)n2Cc2ccco2)cc1,14µM*,-1%,6%,-3%,-24%
O=c1[nH]c(CSc2nnc3ccccn23)nc2ccccc12,-4%[2.32 µM],-3%,-15%,0%,-19%
O=C(O)c1ccccc1NS(=O)(=O)c1cccc(C(F)(F)F)c1,6%,-1%,3%,5%,14%
CC(C)c1ccc(Nc2ncnc3c2nc2n3CCCC2)cc1,/,1%,/,/,-3%
O=C(O)C12CC3CC(C1)CC(n1ncc(NCc4ccco4)c(Cl)c1=O)(C3)C2,22%,-4%,-17%,5%,2.8µM*
Cc1ccc(S(=O)(=O)N(Cc2n[nH]c(=S)n2-c2ccccc2)c2cccc(Cl)c2)cc1,27%,?,3%,-20%,1%
CC1=C(c2ccc(C)cc2)S(=O)(=O)N(Cc2ccc(C(=O)Nc3ccc(C)c(F)c3)cc2)C1=O,/,3%,/,/,1%
Cc1ccnc(SC2CC(=O)N(c3ccc(F)cc3)C2=O)n1 (stereo not drawn),-17%,-9%,8%,1%,?
O=C(N/N=C/c1cccnc1)c1[nH]ncc1Br,30%,-13%,-27%,18µM*,10%
CCOc1ccc(/C=N/n2cc(-c3ccccc3)[nH]c2=S)cc1,92%,-35%,15%,-7%,3%
N#CC(c1ccccn1)c1ncc(C(F)(F)F)cc1Cl (stereo not drawn),34%,-6%,2%,2%,24%
CC(C)(C)OC1NS(=O)(=O)OCC1NCOC(Cl)(Cl)Cl (stereo not drawn),23%,-9%,2%,-1%,0.45µM*
Cc1nn(-c2ccccc2)c(C)c1/C=N/n1c(-c2ccccc2Br)n[nH]c1=S,57%,?,13%,13µM*,7%
CCOC(=O)CSC1=NN2CCS(=O)(=O)N=C2S1,3%,-9%,4%,6%,10µM*
Cc1cccc(CNC(=O)C(=O)Nc2ccccc2C)c1,/,-3%,/,/,12%
CCCOc1ccc(N2C(=O)CC(N3CCC(O)(c4cccc(C(F)(F)F)c4)CC3)C2=O)cc1 (stereo not drawn),0%,-6%,32µM*,1%,-24%
